PubChem BioAssay (Tox21)
“And” between values parts separate entries of the source, which are not always exact repeats. Identical values can stand only once. The source made the active and inactive calls. A call without a number means that no potency is given here. Unless noted, calls come from the whole dose curve.

Tested on: not listed separately
Experiment: qHTS assay to identify small molecule antagonists of the estrogen receptor alpha (ER-alpha) signaling pathway - cell viability counter screen (AID 743074);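 note: HEK293 cells carrying ER-alpha-UAS-bla reporter stimulated with 17beta-estradiol; nearly all actives have a fitted effect of over 45% in size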
Settings: ERalpha-bla HEK293 viability, CellTiter-Glo luminescence, 18 h; series mostly up to 69.4 µM
Potency is the fitted concentration of half-maximal effect.

Row | SMILES | Potency
1 | Cl[Si](Cl)(c1ccccc1)c1ccccc1 | inactive
2 | CC(C)(C)c1ccc(C(O)CCCN2CCC(C(O)(c3ccccc3)c3ccccc3)CC2)cc1 (centres undefined) | inactive
3 | NC(=S)NC(N)=S | inactive
4 | CCCCC/C=C\C/C=C\CCCCCCCC(=O)O | inactive
5 | O=C(Nc1ccc2c(O)c(N=Nc3ccc(N=Nc4ccc(S(=O)(=O)O)cc4)cc3)c(S(=O)(=O)O)cc2c1)c1ccccc1 | inactive
6 | O=C(O)c1cc(O)c2ccccc2c1O | inactive
7 | [Cu+] | inactive
8 | Cc1cc(C(C)(C)C)c(O)c(C)c1Cn1c(=O)n(Cc2c(C)cc(C(C)(C)C)c(O)c2C)c(=O)n(Cc2c(C)cc(C(C)(C)C)c(O)c2C)c1=O | inactive
9 | CC(N=C(NC#N)Nc1ccncc1)C(C)(C)C (centres undefined) | inactive
10 | COc1cc(S(=O)(=O)O)c(C)cc1N=Nc1c(O)ccc2cc(S(=O)(=O)O)ccc12 | inactive
11 | CCCCCCCCCCCCCC[N+](C)(C)Cc1ccccc1 | 21.3 µM (active) and 22.2 µM (active)
12 | COc1cccc2c1C(=O)c1c(O)c3c(c(O)c1C2=O)C[C@@](O)(C(C)=O)C[C@@H]3O[C@H]1C[C@H](N)[C@H](O)[C@H](C)O1 | inactive

Target: Estrogen receptor (Homo sapiens) (UniProt P03372)
Experiment: qHTS assay to identify small molecule agonists of the estrogen receptor alpha (ER-alpha) signaling pathway (AID 743075);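 note: HEK293 GripTite cells with ER-alpha and UAS-driven beta-lactamase reporter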
Settings: HEK293 ER-alpha-UAS-bla, beta-lactamase FRET ratio, 18 h; series mostly up to 70.1 µM

Sequence of Estrogen receptor (Homo sapiens) (P03372 whole entry, looked up): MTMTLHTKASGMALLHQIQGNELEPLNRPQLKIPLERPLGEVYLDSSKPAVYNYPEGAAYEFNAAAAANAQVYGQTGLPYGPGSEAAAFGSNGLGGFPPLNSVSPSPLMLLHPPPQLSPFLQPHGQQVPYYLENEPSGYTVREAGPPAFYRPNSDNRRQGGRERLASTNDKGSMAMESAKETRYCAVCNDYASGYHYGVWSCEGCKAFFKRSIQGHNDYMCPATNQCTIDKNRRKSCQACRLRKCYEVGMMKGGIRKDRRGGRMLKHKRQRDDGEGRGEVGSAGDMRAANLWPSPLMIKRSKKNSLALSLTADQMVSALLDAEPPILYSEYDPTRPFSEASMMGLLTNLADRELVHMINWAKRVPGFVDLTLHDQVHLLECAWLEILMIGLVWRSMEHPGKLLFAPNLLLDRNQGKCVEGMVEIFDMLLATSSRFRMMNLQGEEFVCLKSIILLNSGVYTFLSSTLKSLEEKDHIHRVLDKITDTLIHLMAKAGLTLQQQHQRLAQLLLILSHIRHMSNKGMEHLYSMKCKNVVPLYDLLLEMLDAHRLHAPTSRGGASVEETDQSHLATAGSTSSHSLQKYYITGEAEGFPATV

Row | SMILES | Potency
13 | Oc1cc(Cl)cc(Cl)c1Cl | inactive
14 | CN1CCN2c3ccccc3Cc3ccccc3C2C1 (centres undefined) | inactive
15 | CCCCCC(C)OC(=O)COc1ccc(Cl)c2cccnc12 (centres undefined) | inactive
16 | Cc1cc(C(C)(C)C)cc(C)c1CC1=NCCN1 | inactive
17 | Cc1ccc(N/N=c2\c(=O)cc/c(=N\Nc3ccc(S(=O)(=O)O)cc3)c2=O)c(C)c1 | inactive
18 | O=C(c1ccc(O)c(O)c1)c1ccc(O)cc1O | 3.46 µM [inconclusive] (active)
19 | CCOc1ccc2ccccc2c1C(=O)N[C@@H]1C(=O)N2[C@@H]1SC(C)(C)[C@@H]2C(=O)O | inactive
20 | CC(C)CCOC(=O)/C=C/c1ccccc1 | inactive
21 | C[C@H]1NCc2cc(-c3ccc4c(=O)c(C(=O)O)cn(C5CC5)c4c3OC(F)F)ccc21 | inactive
22 | CCCCCCCCCCCCCCCC[N+](C)(C)CC | inactive
23 | CN1CCCCC1CCN1c2ccccc2Sc2ccc(S(C)=O)cc21 (centres undefined) | inactive
24 | Nc1cc(Cl)c(O)c(Cl)c1 | inactive
25 | O=S(=O)(O)c1ccc(N=Nc2c(O)ccc3ccccc23)cc1 | inactive
26 | CC[C@H](C)COC(=O)/C=C/c1ccc(N=Cc2ccc(OC)cc2)cc1 | inactive
27 | O=c1c(O)c(-c2ccc(O)cc2O)oc2cc(O)cc(O)c12 | inactive
28 | Cl[Si](Cl)(c1ccccc1)c1ccccc1 | inactive
29 | CC(C)(C)c1ccc(C(O)CCCN2CCC(C(O)(c3ccccc3)c3ccccc3)CC2)cc1 (centres undefined) | inactive
30 | NC(=S)NC(N)=S | inactive
31 | CCCCC/C=C\C/C=C\CCCCCCCC(=O)O | inactive
32 | O=C(Nc1ccc2c(O)c(N=Nc3ccc(N=Nc4ccc(S(=O)(=O)O)cc4)cc3)c(S(=O)(=O)O)cc2c1)c1ccccc1 | inactive
33 | O=C(O)c1cc(O)c2ccccc2c1O | inactive
34 | [Cu+] | inactive
35 | Cc1cc(C(C)(C)C)c(O)c(C)c1Cn1c(=O)n(Cc2c(C)cc(C(C)(C)C)c(O)c2C)c(=O)n(Cc2c(C)cc(C(C)(C)C)c(O)c2C)c1=O | inactive
36 | COc1cc(S(=O)(=O)O)c(C)cc1N=Nc1c(O)ccc2cc(S(=O)(=O)O)ccc12 | inactive
37 | CCCCCCCCCCCCCC[N+](C)(C)Cc1ccccc1 | inactive

Target: Estrogen receptor (Homo sapiens) (UniProt P03372)
Experiment: qHTS assay to identify small molecule agonists of the estrogen receptor alpha (ER-alpha) signaling pathway using the BG1 cell line (AID 743079; active = well fitted activation curve with a large enough effect in the repeat runs; inconclusive = weak or mixed curves, or effect the other way; inactive = no such curve, though single readings can be large or run the other way; note: nearly all actives have a fitted effect of over 20% in size)
Settings: BG1Luc4E2 cells, ERE-luciferase agonist, 22 h; series mostly up to 70.3 µM

Row | SMILES | Potency
38 | CCCCCC(C)OC(=O)COc1ccc(Cl)c2cccnc12 (centres undefined) | inactive
39 | Cc1cc(C(C)(C)C)cc(C)c1CC1=NCCN1 | inactive
40 | Cc1cc(C)c(/C=C2\C(=O)Nc3ccccc32)[nH]1 | inactive
41 | Cc1ccc(N/N=c2\c(=O)cc/c(=N\Nc3ccc(S(=O)(=O)O)cc3)c2=O)c(C)c1 | inactive
42 | O=C(c1ccc(O)c(O)c1)c1ccc(O)cc1O | 3.85 µM (active)
43 | CCOc1ccc2ccccc2c1C(=O)N[C@@H]1C(=O)N2[C@@H]1SC(C)(C)[C@@H]2C(=O)O | inactive
44 | CC(C)CCOC(=O)/C=C/c1ccccc1 | 24.4 µM (active)
45 | C[C@H]1NCc2cc(-c3ccc4c(=O)c(C(=O)O)cn(C5CC5)c4c3OC(F)F)ccc21 | inactive
46 | CN1CCCCC1CCN1c2ccccc2Sc2ccc(S(C)=O)cc21 (centres undefined) | inactive
47 | Nc1cc(Cl)c(O)c(Cl)c1 | inactive
48 | O=S(=O)(O)c1ccc(N=Nc2c(O)ccc3ccccc23)cc1 | inactive
49 | CC[C@H](C)COC(=O)/C=C/c1ccc(N=Cc2ccc(OC)cc2)cc1 | 2.73 µM (active)
50 | Cl[Si](Cl)(c1ccccc1)c1ccccc1 | inactive
51 | CC(C)(C)c1ccc(C(O)CCCN2CCC(C(O)(c3ccccc3)c3ccccc3)CC2)cc1 (centres undefined) | inactive
52 | NC(=S)NC(N)=S | inactive
53 | CCCCC/C=C\C/C=C\CCCCCCCC(=O)O | inactive
54 | Cc1cc(C(C)(C)C)c(O)c(C)c1Cn1c(=O)n(Cc2c(C)cc(C(C)(C)C)c(O)c2C)c(=O)n(Cc2c(C)cc(C(C)(C)C)c(O)c2C)c1=O | inactive
